ClpP mod: qHTS Assay for Activators of ClpP | ATP-dependent Clp protease proteolytic subunit (Bacillus subtilis (strain 168)), P80244 | purified B. subtilis ClpP, FRET peptide cleavage, 20 min | Potency, µM (top dose mostly 57.5 µM), for inactives: at the top dose activity change, negative = active | 340,000 tested, 1.9% active; active means well fitted falling curve with a large enough effect; inconclusive means small, poorly fitted or top-dose-only effect; inactive means no such curve, though single readings can be large or run the other way; further: potency means the concentration at half of the fitted maximal effect; the source files actives as falling curves though it sought activators and does not explain the sign; nearly all actives have a fitted effect of over 65% in size
Target sequence (P80244 whole entry, looked up): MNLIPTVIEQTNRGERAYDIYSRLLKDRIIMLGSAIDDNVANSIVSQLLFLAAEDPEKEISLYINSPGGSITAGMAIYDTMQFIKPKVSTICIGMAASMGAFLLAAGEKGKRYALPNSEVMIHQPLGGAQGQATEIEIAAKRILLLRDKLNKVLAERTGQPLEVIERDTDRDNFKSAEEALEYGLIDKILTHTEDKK
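ClpP 10 microg/mL final, pH 8 Tris/KCl buffer with BSA, glycerol, Tween-20; compound pinned in; FRET-FV substrate; RT 20 min; Ex320/Em430; ΔFRET vs ADEP 5.8 microM, DMSO, no enzyme.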
uPA surface inh: qHTS for Inhibitors of Cell Surface uPA Generation | cell surface uPA generation assay, qHTS | Potency, µM (top dose mostly 38.3 µM), for inactives: top-dose activity change, negative = inhibition, most hits filed as inhibitors | 330,000 tested, 0.31% active; active means well fitted inhibition curve with a large enough effect; inconclusive means small, poorly fitted or top-dose-only effect; inactive means no such curve, though single readings can be large or run the other way; tested in mouse RAW 264.7 cells; further: potency means the concentration at half of the fitted maximal effect; on the % scale 0 is the no-effect control and ±100 the full control effect; nearly all actives have a fitted effect of over 55% in size
B2AR arrestin: qHTS assay of beta-arrestin-biased ligands of beta2-adrenergic receptor; 330,000 tested, 0.02% active; beta-arrestin recruitment to beta2AR, cell-based reporter; Potency, µM (series often up to 46.1 µM), for the others: top-dose activation, hits mostly activators; Beta-2 adrenergic receptor (Homo sapiens), P07550;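 further: potency means the concentration at half of the fitted maximal effect; 0% = DMSO controls and full agonism = EC100 isoproterenol or metaproterenol; nearly all actives have a fitted effect of over 65% in size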
Target sequence (P07550 whole entry, looked up): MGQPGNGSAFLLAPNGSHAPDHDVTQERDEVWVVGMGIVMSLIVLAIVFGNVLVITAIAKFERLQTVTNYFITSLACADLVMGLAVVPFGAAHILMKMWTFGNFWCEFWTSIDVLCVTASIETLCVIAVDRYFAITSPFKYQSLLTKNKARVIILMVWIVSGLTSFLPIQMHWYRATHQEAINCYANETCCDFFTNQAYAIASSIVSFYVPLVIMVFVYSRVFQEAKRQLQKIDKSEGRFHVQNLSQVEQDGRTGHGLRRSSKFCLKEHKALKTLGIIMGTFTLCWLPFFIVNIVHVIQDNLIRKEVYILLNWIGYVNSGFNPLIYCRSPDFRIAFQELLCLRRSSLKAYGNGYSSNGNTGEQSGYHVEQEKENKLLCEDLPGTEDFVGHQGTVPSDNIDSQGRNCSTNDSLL
p53 reactivation: qHTS assay for re-activators of p53 using a Luc reporter; H1299 p53-A138V BP100-luciferase reporter, luminescence, 24 h; Potency, µM (highest dose often 92.2 µM), inactives show top-dose activity change, positive = activation, actives largely listed as activators; 320,000 tested, 0.063% active; further: potency means the concentration at half of the fitted maximal effect; % of control where 0% means no effect; nearly all actives have a fitted effect of over 45% in size
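H1299 (p53-null), stable ts p53-A138V + BP100-Luc; 1000 cells/well, Opti-MEM/10% FBS; cpd 4 pt, 1:5; 24 h, 37 deg C, 5% CO2; detection reagent 10 min RT; luminescence.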
Giardia kill: Small Molecules that selectively kill Giardia lamblia: qHTS; Giardia lamblia trophozoite viability; activity change, % at 7.66 µM, hits read low; 340,000 tested, 0.15% active; in the data active means activity change below about -80%; inconclusive means between about -30% and that limit;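 further: parasites exposed to compound for two days anaerobically before the ATP read; on the % scale 0 is the no-effect control and ±100 the full control effect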
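Killing of trophozoites was scored by loss of ATP luminescence after a 48 hrs anaerobic exposure to compounds at 37 deg C, using 100 cells per well.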
Mito fusion act: qHTS Assay for Small Molecule Inhibitors of Mitochondrial Division or Activators of Mitochondrial Fusion. S. cerevisiae fusion-defective mutant growth rescue, CellTiterGlo 48 h. Potency, µM (top dose mostly 46.1 µM), for inactives: top-dose growth rescue (activation), usual class: activators. 320,000 tested, 0.23% active; further: potency means the concentration at half of the fitted maximal effect; % of control where 0% means no effect; nearly all actives have a fitted effect of over 45% in size
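S. cerevisiae fusion-defective temperature-sensitive mutants (e.g. fzo1-1, mgm1-5) grown 48 h at 37C in YPEG (ethanol/glycerol non-fermentable) medium with 23 nl compound per well; growth rescue read as CellTiterGlo luminescence.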
* = called active by the depositor; u = inconclusive; x = no result shown. Compounds with a hit are over-represented: about 2.1% of the library has one in this group of screens. Unless noted, the call rests on the fitted dose curve; in most records, active means well fitted curve in the direction sought with a large enough effect; inconclusive means small, poorly fitted or top-dose-only effect, or another doubt; inactive means no such curve, though single readings can be large; an effect the other way counts as inactive or inconclusive.

SMILES | ClpP mod | uPA surface inh | B2AR arrestin | p53 reactivation | Giardia kill | Mito fusion act
O=C(NCc1ccccc1)C12CC3CC(CC(Cl)(C3)C1)C2 | 31.6µM* | 3.0% | -0.2% | 3.5% | 2.3 | 0.0%
c1ccc(CNc2nc3ccccc3c3nc(-c4ccccc4)nn23)cc1 | 25.1µM* | x | x | x | x | x
CCNc1nc(NCC)nc(-n2cc(C(=O)c3cc(Cl)ccc3O)cn2)n1 | 0.0% | x | x | x | -3.5 | x
COC(=O)C[C@H]1C=C[C@H](NC(=O)c2ccccn2)[C@@H](CO)O1 | -1.0% | x | x | x | x | x
C=Nc1ccc(/C=C/c2ccnc3ccccc23)cc1 | -0.2% | x | x | x | x | x
CCOc1ccc(-n2cc(-c3ccccc3)c3c(NCCc4ccccc4)ncnc32)cc1 | 25.1µM* | x | x | x | x | x
Cc1nn(-c2ccc(F)cc2)c2sc(C(=O)OCC(=O)N3CCC(C)CC3)cc12 | 22.4µM* | -2.3% | 0.4% | 6.6% | 4.3 | 8.0%
Cc1cc(C)c2ccccc2n1 | 0.9% | x | x | x | x | x
COc1cccc(-c2cc3nc(NCCCN(C)C)n(C)c(=O)c3s2)c1 | 3.8% | x | x | x | x | x
CC(C)COc1ccc(C(=O)Nc2onc3c2CCCC3)cc1 | -0.9% | x | x | x | x | x
CC(C)(C)c1ccc(NC(=O)Nc2ccc(OCC(=O)N3CCOCC3)cc2)cc1 | x | -17.4% | 0.1% | 26.1% | u | -6.6%
O=C(NCc1cccnc1)C1CCC(c2ccc(Cl)cc2)CC1 (configuration not stated) | 28.2µM* | -0.3% | -0.1% | -3.8% | -1.0 | -3.7%
COc1ccc([C@H](C)NC[C@H](O)c2ccc(O)c(NC=O)c2)cc1 | 1.4% | -22.5% | 17.8µM* | 1.2% | -4.8 | 6.3%
Cn1ncc(S(=O)(=O)Cc2ccccc2)c(Br)c1=O | x | x | x | x | x | -91.8%
O=c1[nH]c(-c2ccccc2)nc2sc(-c3ccccc3)cc12 | x | -20.2% | 0.2% | 13.6% | 10.4 | 1.3%
Cc1ccc(S(=O)(=O)N2CCOCC2)cc1C(=O)NCc1ccco1 | 0.1% | 7.6% | -0.2% | u | 11.9 | 0.0%
Oc1ccccc1CNc1cnc2ccccc2c1 | 28.2µM* | -23.3% | -0.9% | u | 3.2 | -7.8%
COc1ccccc1-c1nn2c(-c3ccc(C(C)(C)C)cc3)nnc2s1 | x | x | 0.3% | 0.4% | x | 0.9%
CCOc1ccc(CCNC(=O)c2oc(=O)c3ccccc3c2-c2ccc(C)cc2)cc1OCC | -6.2% | x | x | x | x | x
Cc1ccc(CSc2ncnc3c2cnn3-c2ccc(C)cc2)cc1 | -17.0% | 1.9% | -0.5% | 12.3% | -7.6 | -4.1%
COc1ccc2nc(SCc3ccccc3C)nc(C)c2c1 | 7.08µM* | -5.8% | -0.9% | u | 13.8 | -7.0%
Cc1cc(C)c(C#N)c(SCc2ccccc2)n1 | -1.8% | -2.8% | 0.0% | 3.9% | -11.3 | 12.6%
CC1(C)CC(=O)c2sc(NC(=O)c3ccco3)nc2C1 | -9.3% | 10µM* | 0.4% | u | -20.3 | 8.4%
CC(C)(CO)NC(=O)C12CC3CC(CC(Br)(C3)C1)C2 | 20µM* | 2.5% | -0.6% | 1.9% | 0.1 | -7.3%
Cc1ccc2occ(/C=C/C(=O)c3ccccc3O)c(=O)c2c1 | 15.8µM* | -5.2% | 0.4% | 3.9% | 0.5 | -3.4%
SMILES | ClpP mod | uPA surface inh | B2AR arrestin | p53 reactivation | Giardia kill | Mito fusion act
CN1CC(=O)N2C(c3ccc(Cl)cc3)c3[nH]c4ccccc4c3C[C@H]2C1=O (some centres not stated) | 0.5% | 5.62µM* | 0.3% | -1.3% | -4.5 | -2.4%
COc1ccccc1-c1nn2c(C(F)(F)F)nnc2s1 | 12.6µM* | 1.6% | 0.2% | 2.5% | 2.0 | -3.3%
COc1ccc(-c2csc3ncnc(N4CCN(c5cccc(OC)c5)CC4)c23)cc1 | -6.9% | 3.9% | -0.3% | -13.8% | 28.8 | -2.0%
CNC(=O)c1cc2ccc(OC)cc2oc1=O | 83.5% | -1.7% | -0.3% | -15.9% | -21.4 | -3.4%
COc1ccccc1NC(=S)NCc1cccs1 | 12.6µM* | -2.8% | -1.2% | 7.9% | -18.5 | -7.3%
O=C(CSC1=Nc2ccccc2C2=NC(CC(=O)NC3CCCCC3)C(=O)N12)Nc1ccc(F)cc1 (configuration not stated) | 14.1µM* | x | x | x | x | x
CC(=O)OCc1nc2sc3c(c2c(=O)[nH]1)CCCC3 | -21.4% | -2.2% | 0.2% | -0.9% | -0.9 | 0.3%
COc1ccc(NC(C)C(=O)N/N=C/c2ccc([N+](=O)[O-])s2)cc1 (configuration not stated) | x | -12.2% | 0.2% | 5.4% | -89.0* | 4.4%
CS(=O)(=O)/C(C#N)=C/c1c(-c2ccccc2)nc2n1CCS2 | -0.9% | -2.4% | -0.4% | 4.9% | 0.0 | 1.8%
CCOc1ccc(NC(=O)CSc2nnc3c(n2)[nH]c2ccc(S(=O)(=O)N(C)C)cc23)cc1 | -2.2% | x | x | x | 3.7 | x
Nc1nnc(N)c2ccccc12 | x | 0.0% | 0.2% | 12.7% | -2.5 | 2.0%
Cc1ccccc1Nc1c(-c2ccc(Br)o2)nc2ccc(Cl)cn12 | 28.2µM* | x | x | x | x | x
COc1cccc(C(=O)NCC(c2ccc(N(C)C)cc2)N2CCc3ccccc32)c1 (configuration not stated) | -11.3% | x | x | x | x | x
Cc1ccc(/C=C/c2nnc(-c3ccccc3)o2)cc1 | 31.6µM* | 0.8% | -0.1% | 17.0% | -6.4 | -4.2%
Cc1cc(=O)oc2n[nH]c(-c3ccccc3)c12 | 25.1µM* | -4.5% | -0.7% | 1.4% | 1.8 | 2.1%
CCOP(=O)(OCC)C(NC(=O)Nc1ccc(Cl)c(Cl)c1)C(N)=O (configuration not stated) | 15.8µM* | -4.2% | -0.3% | -9.7% | -27.6 | -4.3%
Cc1ccc(-n2ncc3c(NCCc4ccccc4)ncnc32)cc1C | 28.2µM* | x | x | x | x | x
NC(=O)CSc1nc2ccc([N+](=O)[O-])cc2[nH]1 | 1.0% | -0.7% | -0.1% | -0.9% | 16.6 | 14.1µM*
Cc1csc(NC(=O)Nc2cccc(Cl)c2)n1 | 0.4% | -1.2% | -0.4% | 28.2µM* | 3.5 | 16.1%
CCCCNC(=O)CC1N=C2c3ccccc3N=C(SCC(=O)NCc3ccccc3Cl)N2C1=O (configuration not stated) | 17.8µM* | x | x | x | x | x
COc1ccc(C)cc1NC(=O)c1ccc2c(c1)N(Cc1cccc(Cl)c1)C(=O)c1ccccc1S2=O (configuration not stated) | 0.6% | x | x | x | x | x
O=C(OCc1cc(=O)n2nc(C3CC3)sc2n1)c1ccc(NC(=O)c2ccccc2Cl)cc1 | 2.1% | x | x | x | x | x
Cc1cccc(N2CCN(C(=O)COc3cccc4c3OC(C)(C)C4)CC2)c1C | 0.1% | 3.3% | -0.1% | 27.7% | -3.5 | 15.8µM*
COc1ccc(NC(=O)N(Cc2ccco2)C2CCN(C(C)=O)CC2)c(OC)c1 | -0.6% | x | x | x | x | x
